# Test results reported in PubChem BioAssay (NCATS).
# Inconclusive results are not listed. Values without a mark were called inactive. Active and inactive are the calls of the source. The call rests on the fitted dose curve; in most records, active means well fitted curve in either direction with a large enough effect (not every such curve was filed as active); inconclusive means small, poorly fitted or top-dose-only effect, or another doubt; inactive means flat fitted curve, though single readings scatter.
# Assay: NFAT Signaling Pathway (AID 444)
# Settings: Jurkat NFAT-bla M1, carbachol, beta-lactamase ratio, 5 h; at 7.69 µM (top of the series) unless noted
# Text: NCGC Assay Overview: The nuclear factor of activated T cells (NFAT) family of transcription factors has been found primarily in most immune system cells and some other non-immune cells. NFAT plays the immunomodulatory role, primarily in T-cell activation and differentiation. NFAT target genes are also involved in the regulation of apoptosis and differentiation in non-immune cell types. The NFAT sequence was engineered to the upstream of the ?-lactamase reporter gene and transfected into Jurkat cells with co-transfection of muscarinic receptor1 [provided by Invitrogen Corp]. When an extracellular stimulus, such as carbachol, binds to the GPCR M1 receptor, it stimulates a signaling cascade that activates NFAT response element and ?-lactamase expression by phosphorylating the NFAT binding protein. This cell based ?-lactamase reporter gene assay can accurately monitor any changes occurring along the NFAT pathway, and can be used for screening small molecule inhibitor or activator upon activation by carbachol EC50 concentration. A small molecular library were screened in a titration series resulting in AC50s (can be either IC50s or EC50s).
# NCGC Assay Protocol Summary: The cells were prepared in RPMI 1640 medium containing 0.1% dialyzed FBS and 25 mM HEPES at 1.6 x 10^6cell/ml. The assay was performed in 1536-well plate format as follows: 5 ul of cell preparation 23 nl of compounds 1ul of carbachol (final concentration 1 uM) Briefly centrifuge the plates and incubate at 37 °C for 5 hours 1 ul of CCF4 dye mixture Incubate the plates at RT for 1 hour Read the plate in EnVision plate reader (Ex= 405nm, and Em1=460nm and Em2=530nm). The %Activity was determined from the ratio of 460nm/530nm. Data normalization and AC50 calculations were accomplished using GeneData software.
# On the % scale 0 is the no-effect control and ±100 the full control effect.
row,SMILES,"activity change, negative = inhibition"
1,COc1cc([C@@H](O)CN)ccc1O,6.77% [at 38 µM]
2,O=C(O)CNC(=O)c1ccc([As](=O)(O)O)cc1,7.56%
3,O=C(O)[C@H](Cc1cnc[nH]1)N1C(=O)c2ccccc2C1=O,7.47%
4,CCCOC(=O)[C@@H]1[C@@H](C(=O)O)[C@H]2CC[C@@H]1O2,-0.63%
5,Nc1ccc(S(=O)(=O)c2ccc(NCN3C(=O)NC(=O)C(=O)C3=O)cc2)cc1,14.2%
6,C[Se]C[C@@H](N)C(=O)O,5.06% [at 38 µM]
7,CC(C)[C@@H](Br)C(=O)NCC(=O)O,0.167%
8,O=C(O)C[C@H]1NCc2cc3ccccc3nc21,13.5%
9,c1nc(N2CC2)c2cnn([C@@H]3CCCCO3)c2n1,7.32%
10,NNc1nncn1N,5.16%
11,COc1cc2c(cc1OC)[C@@]13CCN4C=C5CCO[C@H]6CC(=O)N2[C@@H]1[C@@H]6[C@H]5C[C@H]43,16.4%
12,CC[C@@H]1[C@@H]2Cc3ccc(O)cc3[C@@]1(CC)CCN2C,17.1%
13,Nc1nc(N)c(N=Nc2ccc([As](=O)(O)O)cc2)c(=O)[nH]1,5.43%
14,CSC([N-]/N=C/c1cccc(C)n1)=[S]=[Cu].CS[C@H]([S-])[N-]/N=C/c1cccc(C)n1,-102% (active)
15,c1cc(CCN2CCCCC2)ccn1,7.13%
16,C=C(C)c1ccccc1 (tested in a mixture with another compound),-21.5%
17,CN1C[C@H](C(=O)N[C@@]2(C)O[C@@]3(O)[C@H]4CCCN4C(=O)[C@@H](Cc4ccccc4)N3C2=O)C=C2c3cccc4[nH]cc(c34)C[C@@H]21,-0.805%
18,N[C@H](Cc1ccc(N(CCCl)CCCl)cc1)C(=O)O,-21.6% [at 38 µM]
19,O=C(O)C(=O)Cc1ccc2c(c1)OCO2,16.4%
20,CCSCC[C@H](N)C(=O)O,3.15%

row,SMILES,"activity change, negative = inhibition"
1,CC(C)CNCCc1ccccn1,10.3%
2,[N-]=[N+]=CC(=O)CC[C@H](N)C(=O)O,-6.88%
3,Oc1ccc(CCNCc2cc3c(cc2Br)OCO3)cc1,-17%
4,CCN(CC)CCn1ncc2c(N)ncnc21,0.535%
5,COc1ccc2c3c1O[C@@H]1C(=O)CC[C@@]4(O)[C@@H](C2)N(CC2CC2)CC[C@]314,-9.4% [at 38 µM]
6,Oc1ccc([C@H](O)[C@@H]2CCCCN2)cc1O,5.42%
7,O=C(Nc1cc[c]([Sb](=[O])([OH])[OH])cc1)c1ccccc1,23.1%
8,O=C(O)c1cc(N=Nc2ccc([As](=O)(O)O)cc2)ccc1O,6.3%
9,C1C[C@@H]2CN(CCCN3CCOCC3)[C@@H](C1)O2,9.72%
10,C[C@@]12CC[C@H](O[C@@H]3O[C@H](CO)[C@@H](O)[C@H](O)[C@@H]3O)C[C@@H]1CC[C@H]1[C@H]2CC[C@@]2(C)[C@@H](C3=CCOC3=O)CC[C@]12O,2.85%
11,CCOC(=O)c1ccc2[nH]c(-c3ccc(S(=O)(=O)F)cc3)cc(=O)c2c1,25.8%
12,CC(C)c1ccc(C(O)(C(=O)O)c2ccc(C(C)C)cc2)cc1,-9.63%
13,CC(C)c1nccn1Cc1ccc(Cl)cc1Cl,-21%
14,NC(CCl)=N[C@H]1CN2CCC1CC2,1.17%
15,CCNC(=O)[C@@H]1O[C@@H](n2cnc3c(N)ncnc32)[C@@H](O)[C@H]1O,-9.11% [at 38 µM]
16,C[C@@]12CC[C@H]3[C@H](CCC4=CC(=O)CC[C@H]43)[C@H]1CC[C@H]2OC1(O)C(=O)c2ccccc2C1=O,-18.3%
17,CC1=NN(c2ccccc2)C(=O)[C@@H]1N=Nc1ccc([As](=O)(O)O)c(O)c1,12.3%
18,CC[C@H]1CN2CCc3cc(OC)c(OC)cc3[C@H]2C[C@@H]1C[C@H]1NCCc2c1[nH]c1ccc(O)cc21,-128% (active)
19,Cc1ccc(OP(=O)(Oc2ccc(C)cc2)N2C=Cc3ccccc3[C@H]2C#N)cc1,-17.9%
20,COc1cc2c3cc1Oc1c(O)c(OC)cc4c1[C@@H](Cc1ccc(cc1)Oc1cc(ccc1O)C[C@H]3N(C)CC2)N(C)CC4,-11.5%
